An excerpt weighted towards active compounds, which were near 4.3% of everything screened.
SMARCA2 activ: increases SMARCA2 function in MMTV reporter cells. MG213 cells, MMTV-luciferase reporter, dexamethasone, overnight. 1% of 370,000 active. AID 652017. activation, % at 9.1 µM; in the data active means activation above about 7.8%;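 further: 0% = vehicle wells and 100% = reference activator wells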
MLL AF4-AF9 inh: blocks AF4 peptide binding to human AF9. AID 651704. AlphaScreen, biotin-AF4 peptide binding to FLAG-AF9. 0.47% of 350,000 active. P42568. inhibition, % at 10 µM;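 active means every replicate reaching a set inhibition limit, whatever the replicate mean, cut at about 25% in these data; inconclusive means mean inhibition reaches that limit but some replicates miss it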;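 further: 0% = plate neutral control median and 100% = total signal loss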
Target sequence (P42568 whole entry, looked up): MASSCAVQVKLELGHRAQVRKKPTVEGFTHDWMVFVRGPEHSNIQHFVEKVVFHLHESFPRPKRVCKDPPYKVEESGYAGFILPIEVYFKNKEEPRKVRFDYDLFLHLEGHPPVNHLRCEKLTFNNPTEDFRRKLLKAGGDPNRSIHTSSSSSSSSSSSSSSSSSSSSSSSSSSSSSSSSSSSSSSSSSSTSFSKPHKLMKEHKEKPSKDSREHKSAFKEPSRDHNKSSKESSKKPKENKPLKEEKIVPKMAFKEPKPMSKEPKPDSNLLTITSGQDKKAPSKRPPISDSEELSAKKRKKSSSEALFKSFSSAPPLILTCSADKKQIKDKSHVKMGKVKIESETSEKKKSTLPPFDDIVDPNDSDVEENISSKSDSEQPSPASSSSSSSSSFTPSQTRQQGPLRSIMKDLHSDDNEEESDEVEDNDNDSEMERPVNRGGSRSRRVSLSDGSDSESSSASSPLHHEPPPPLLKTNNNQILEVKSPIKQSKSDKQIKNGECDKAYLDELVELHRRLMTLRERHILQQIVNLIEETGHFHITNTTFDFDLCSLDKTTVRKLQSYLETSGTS
FGF22 binding: shifts melting point of recombinant human FGF22; Q9HCT0; recombinant FGF22 thermal shift, SYPRO orange fluorescence; percent of sucrose octasulfate shift, DMSO zero; activity (Tm shift, normalised), % at 9.99 µM; 1.5% of 340,000 active; AID 651658;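 active means mean Tm shift, scaled 0 neutral to 100 positive control, at about 1.3% or above, every replicate too, limit read from the data; inconclusive means no clear call, values can overlap the other calls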
MITF TRPM1 HTS: increases MITF-driven TRPM1 promoter luciferase signal | SK-MEL-5 TRPM1-promoter luciferase, 24 h; % of positive control, neutral wells = 0 | activation, % at 12.5 µM | 0.75% of 300,000 active;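 active means mean activation of at least 80% with every replicate also reaching 80%; inconclusive means mean reaches 80% but some replicate falls short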;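 further: 0% = neutral control wells and 100% = parthenolide positive control wells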
esBAF inh: inhibitors of esBAF chromatin remodeling in mouse ES cells. Bmi1-luciferase knock-in reporter, 24 h; 100% = twice the neutral-well signal. AID 602393. reporter increase, % at 12.5 µM. 2% of 350,000 active; in the data active means activation above about 40%; inconclusive means no clear call, values can overlap the other calls;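 further: 0% = median of the plate's neutral control wells and 100% = double that signal; a rise in the Bmi1 reporter signal indicates esBAF inhibition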
Wnt act: Wnt/beta-catenin pathway activation | Wnt/beta-catenin reporter cell assay, activator, plate reader | activation, % at 9.35 µM | 1.2% of 300,000 active; in the data active means activation above about 30%, passing the limit was not always enough; inconclusive means no clear call, values can overlap the other calls;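 further: 0% = neutral control wells and 100% = positive control wells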
The depositor's hits bear a star; ? = inconclusive; nt = no result shown.

SMILES | SMARCA2 activ | MLL AF4-AF9 inh | FGF22 binding | MITF TRPM1 HTS | esBAF inh | Wnt act
Cc1cc(C)c2c(N)c(C(=O)Nc3cccc(C)c3C)sc2n1 | 3 | 0 | 0 | -4 | 30 | 18
COCc1cc(C)nc2sc(C(=O)Nc3cccc(OC)c3)c(N)c12 | 6 | -10 | 0 | nt | 67* | -2
O=C(OCC(=O)N1CCN(Cc2ccccc2)CC1)c1ccc(Cl)cc1 | -3 | -2 | 44* | 14 | nt | -8
COC(c1ccccc1)c1nnc(CCC(=O)NC2CCCCC2)o1 (stereo unspecified) | 4 | 0 | 1 | -8 | nt | 0
Fc1ccc(-c2nnc3ccccn23)cc1 | -3 | -15 | 43* | -3 | 2 | -2
COc1ccc2c3c(n(C)c2c1)[C@H](CO)N(C(=O)NC(C)C)CC31CN(C(=O)NC(C)C)C1 | nt | 2 | 0 | nt | nt | nt
c1ccc2c(-c3csc(-c4ccncc4)n3)c[nH]c2c1 | 1 | 1 | 0 | 126* | 52* | 28
CC(C)NC(=O)N(C)C[C@@H]1Oc2c(NC(=O)Nc3ccccc3)cccc2C(=O)N([C@H](C)CO)C[C@@H]1C | nt | 0 | 0 | nt | -4 | nt
CC(OC(=O)C1=COCCO1)C(=O)Nc1cc(S(=O)(=O)N2CCCCC2)ccc1Cl (stereo unspecified) | 2 | 0 | 43* | -7 | 0 | 3
COc1ccc(CN(C)C[C@H]2Oc3ccc(NC(=O)Nc4ccc(F)cc4)cc3CC(=O)N([C@@H](C)CO)C[C@@H]2C)cc1 | nt | 2 | 0 | nt | -6 | nt
CC(=O)Nc1ccc(S(=O)(=O)NCC(=O)OCC(=O)NCc2ccc3c(c2)OCO3)cc1 | -4 | -5 | 44* | 14 | nt | 4
O=C(Cn1c(=O)oc2cc(S(=O)(=O)NCc3ccccc3)ccc21)N1CCCC1 | 1 | 29* | 1 | 4 | nt | -2
Cc1ccc(NC(=S)c2ccccc2)cc1 | 7 | nt | nt | 82* | 68* | ?
CCOC(=O)Cc1cc(=O)[nH]n(-c2ccccc2)c1=O | -5 | -2 | 44* | 9 | -5 | -4
C[C@H]1CN([C@@H](C)CO)C(=O)c2cccc(NC(=O)C3CCCCC3)c2O[C@H]1CN(C)C(=O)Nc1ccc(F)cc1 | nt | 0 | 0 | nt | -4 | nt
Cc1ccc(-c2nc3ccccc3nc2Cl)cc1 | 0 | -1 | 0 | 13 | nt | 20
CC(C)(C)NC(=O)COc1ccc(-c2ccccc2)cc1 | 3 | nt | nt | 65 | 57* | nt
CCCSc1nnc(NC(=O)Nc2ccccc2OC)s1 | 4 | 1 | 0 | nt | 47* | 30
Cc1ccc(-c2nc3cc(Cl)ccc3o2)cc1 | 1 | nt | nt | -1 | 4 | nt
COc1ccc2c3c([nH]c2c1)[C@@H](CO)N(C(=O)C1CCC1)CC31CN(C(=O)NC(C)C)C1 | nt | -2 | 0 | nt | nt | nt
COc1cc2nc3n(c(=O)c2cc1OC)-c1cc2ccccc2cc1C(=O)NC3CC(C)C (stereo unspecified) | 2 | -4 | 43* | nt | 2 | -2
CCCCCNCC(=O)Nc1cc(C(F)(F)F)ccc1OCCOC | 1 | -2 | 44* | -2 | nt | 1
CCNC(=O)C[C@H]1C=C[C@H](NS(=O)(=O)c2ccc(F)cc2)[C@H](CO)O1 | nt | -4 | 0 | nt | -3 | nt
Cn1cccc1/C=C1/SC(=O)N(CC(=O)N2CCCC2)C1=O | 0 | 0 | 43* | -10 | nt | -1
COc1ccc(S(=O)(=O)Oc2cccc(/C=N/N=C3/NC(=O)C(CC(=O)O)S3)c2)cc1 (stereo unspecified) | -3 | 1 | 2.6* | 5 | nt | -9
SMILES | SMARCA2 activ | MLL AF4-AF9 inh | FGF22 binding | MITF TRPM1 HTS | esBAF inh | Wnt act
O=C(CSc1nncs1)Nc1ccc2c(c1)OCCO2 | 4 | nt | nt | 32 | 7 | 11
CCCC(=O)Nc1ccc2c(c1)C(=O)N(C)[C@H]1CC[C@@H](CC(=O)NCc3ccccc3Cl)O[C@@H]1CO2 | nt | 2 | 0 | nt | -1 | nt
C[C@@H]1CN([C@@H](C)CO)C(=O)Cc2cc(NC(=O)Nc3ccccc3)ccc2O[C@@H]1CN(C)Cc1ccc(-c2ccccc2)cc1 | nt | -1 | 0 | nt | 6 | nt
CN(C)CC(=O)N[C@@H]1CC[C@@H](CCn2cc(C3CCCC3)nn2)O[C@H]1CO | nt | -2 | 0 | nt | -3 | nt
O=C(Nc1ccc(Cl)cc1Cl)c1ccc2c(=O)n3c(nc2c1)CCC3 | 5 | -9 | 0 | ? | 43* | 42*
CC(C)Cc1ccc(-c2cc3nc(NCC4CC4)ccn3n2)cc1 | -1 | 1 | 0 | nt | 83* | -1
C[C@H]1CN([C@@H](C)CO)C(=O)c2cc(/C=C/c3ccccc3)cnc2O[C@H]1CN(C)C(=O)Cc1cccnc1 | nt | -1 | 0 | nt | -5 | nt
O=C(O)c1ccccc1COc1ccccc1Cl | 2 | 4 | 0 | -3 | 10 | 3

High-throughput results as filed in PubChem BioAssay.
